Only some compounds are listed: those with a hit (about 4.6% of all), similar ones and a draw of the others.
FAS-TE inh = FAS thioesterase (human) inhibition; recombinant FAS-TE, OMFH fluorogenic substrate, fluorescence endpoint; 0.67% of 360,000 active; inhibition, % at 15 µM; AID 602261;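 active = compounds whose normalised, plate-corrected inhibition of enzyme fluorescence in the single-dose primary screen is 50% or more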
ADAM17 inh = ADAM17 inhibition, QFRET primary screen. P78536. inhibition, % at 6.95 µM. recombinant ADAM17, EDANS/DABCYL FRET peptide cleavage. 0.83% of 370,000 active;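 active = inhibition above the mean of compounds lying between control limits plus 3 SD, set per campaign, cut at about 8.5% in these data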
ADAM10 inh = inhibits human ADAM10; recombinant ADAM10, EDANS/DABCYL FRET peptide cleavage, 3 h; inhibition, % at 7 µM; 0.62% of 370,000 active;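 active = inhibition above a per-campaign cutoff equal to the mean of compounds falling between control-based bounds plus 3 SD, cut at about 20% in these data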
GRIN3A LBD mod = modulates the human NR3A ligand-binding domain; NR3A LBD differential scanning fluorimetry, Tm shift; 0% = protein alone, 100% = glycine-bound protein; Tm shift relative to glycine control, % at 25 µM; 2.5% of 340,000 active; AID 1259313;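 active = melting temperature shift of at least 10% of the positive control shift, at one fixed dose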
KLK7 zymogen act = proKLK7 (human) activation, primary screen | P49862 | purified proKLK7, EDANS-DABCYL substrate fluorescence; 100% is mature enzyme control, 0% vehicle | activation, % at 7 µM | 0.9% of 370,000 active | AID 652039;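 active = activation above the mean of all tested compounds plus 3 SD, computed per campaign excluding outliers beyond control limits, cut at about 13% in these data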
Hits are given with their value; - = inactive; . = not tested or not shown.

SMILES	FAS-TE inh	ADAM17 inh	ADAM10 inh	GRIN3A LBD mod	KLK7 zymogen act
CC(C)(C)CC(=O)NC(=S)Nc1ccccc1C(F)(F)F	-	-	-	14	-
Cn1c(=O)n(C)c2cc([N+](=O)[O-])c(N3CCN(S(=O)(=O)c4ccc5ccccc5c4)CC3)cc21	65.6	-	-	-	-
CCOc1ccc(Br)cc1C(=O)N/N=C/c1c[nH]c2ccccc12	-	-	-	10.0	-
CC(=O)Nc1cccc(NC(=O)CSc2nccn2Cc2ccco2)c1	-	-	-	14	-
CCOC(=O)c1c(-c2cccs2)csc1NC(=O)CN1CCOCC1	-	-	-	23	-
Cc1cc(=O)oc2c(O)c(O)ccc12	-	-	-	-	-
CCC(=O)Nc1ccc(NC(=O)c2ccc3ccccc3c2)cc1	-	-	-	10	-
S=c1[nH]nc(-c2ccccn2)n1/N=C/c1ccccc1	-	-	-	-	-
CCOC(=O)c1ccc(NC(=O)CCNS(=O)(=O)c2cc(Br)cnc2N)cc1	-	-	-	15	-
NS(=O)(=O)c1ccc(N2N=C(c3ccccc3)CC2c2ccc(F)cc2)cc1 (centres undefined)	-	-	-	-	-
O=C(Nc1ccc(Cl)cc1C(F)(F)F)C(Sc1nnc(-c2cccs2)o1)c1ccccc1 (centres undefined)	-	-	-	21.9	-
Cc1ccc2c(c1)[C@H]1[C@H](CO2)[C@H](c2ccccc2)[C@]2(C)C(=O)N(Cc3ccccc3)CC(=O)N12	-	-	-	-	-
O=c1ccc(/C=C/c2ccccc2)nn1Cc1ccc(F)cc1	-	-	-	-	-
N/C(=N\c1nc2ccccc2o1)NC(=O)/C=C/c1ccccc1	-	-	-	22	-
CCCCNc1cccc2c1S(=O)(=O)N[C@@H](CC(C)C)CO2	.	-	-	.	-
CCOC(=O)c1sc(NC(=O)CSc2ncccn2)nc1C	-	-	-	-	-
Cc1cc(OC(=O)c2ccco2)c2c(C)cc(=O)oc2c1	-	-	-	-	-
Cn1c(COc2ccccc2)nnc1SCC(=O)Nc1ccc(OCc2ccccc2)cc1	.	-	-	.	-
Cc1ccccc1-c1nc(-c2ccc(NC(=O)c3cccs3)cc2)no1	-	-	-	42.4	-
CCOC(=O)c1ccc(NC(=O)c2cccc(S(=O)(=O)N3c4ccccc4CC3C)c2)s1 (centres undefined)	-	-	-	25	-
O=S1(=O)c2ccc(N3CCC[C@@H]3CO)cc2OCCCN1C1CC1	.	-	-	.	-
Cn1nnnc1SC(C(=O)Nc1cccc(C(F)(F)F)c1)c1ccccc1 (centres undefined)	-	-	-	13	-
O=C(N/N=C/c1c[nH]c2ccc(Br)cc12)c1ccc2c(c1)OCO2	-	-	-	31	-
CCCC[C@H](C(=O)N(C)c1ccccc1)[C@@H](O)c1ccc(Cl)cc1	.	-	-	.	-
CCOC(=O)c1nnc(-c2ccccc2)nc1Oc1ccc(Cl)cc1	-	-	-	11	-
SMILES	FAS-TE inh	ADAM17 inh	ADAM10 inh	GRIN3A LBD mod	KLK7 zymogen act
COc1ccc(CCNC(=O)c2nnn(CC(=O)Nc3ccccc3C)c2N)cc1OC	-	-	-	-	-
C=CCNC(=O)c1ccc(-c2nc(-c3ccc(Cl)cc3Cl)cs2)cc1	-	-	-	-	-
Cc1cc(C)cc(N(CC(=O)NC2CCC(C)CC2)S(=O)(=O)c2ccc([N+](=O)[O-])cc2)c1 (centres undefined)	.	-	-	.	-
FC(F)Oc1ccc(/C=N/NC(=S)Nc2cc(C(F)(F)F)ccc2Cl)cc1	-	-	-	35.1	-
CC(=O)Nc1cc([N+](=O)[O-])ccc1N1CCOCC1	-	-	-	-	-
COc1cc(/C=N/n2cnc3c(sc4nc(C)cc(C)c43)c2=O)ccc1O	.	.	.	26	.
Cc1cc(O)c(NC(=O)c2cccc([N+](=O)[O-])c2)cc1C	-	-	-	17	-
C#CCNC(=O)C[C@@H]1C(=O)N(CC=C)/C2=C/CCCCC[C@]21C(=O)OCC	.	-	-	.	-
